This passage reports Potency results from PubChem BioAssay (Tox21).

The assay is described as follows: G protein-coupled receptor (GPCR) small molecule agonists, calcium flux assay: HEK293 wild type cell line counter screen (AID 1920065). The note with it: HEK293 WT calcium flux, fluorescence, agonist mode; series mostly up to 57.6 µM. The gist of the method: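 In this agonist-mode screen, ATP is the positive control and DMSO the vehicle. Cells grow 18 h before a 1 h dye incubation at 37 C; signal is taken at Ex/Em 480/540 over 3 min.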
In general terms: A change in cytosolic calcium serves as a functional read-out for many receptors and channels.

The source made the active and inactive calls. A call without a number means that no potency is given here. The call rests on the fitted dose curve.

Take `CN1CCC[C@H]1c1cccnc1`: the Potency result is “inactive”.
Turning to `O=C(OCc1ccccc1)c1ccccc1`, the Potency entry is “inactive”.
In the case of `CCn1cc(C(=O)O)c(=O)c2ccc(C)nc21` it was “inactive”; in that of `O=C(O)[C@H](O)[C@@H](O)[C@H](O)[C@H](O)CO`, “inactive”; in that of `CCCCCCCCCC(=O)OC`, “inactive”.
In the case of `Cn1cc[nH]c1=S`, the Potency result is “inactive”.
In the case of `CCCC(CCC)C(=O)O` it was “inactive”.
The result for `O=C(C1CCCCC1)N1CC(=O)N2CCc3ccccc3C2C1` (centres undefined) reads “inactive”; that for `NS(=O)(=O)c1cc(C(=O)O)c(NCc2ccco2)cc1Cl`, “inactive”; that for `CC(O)(P(=O)(O)O)P(=O)(O)O`, “inactive”.
In the case of `O=C(O)c1ccccc1C(=O)O` it was “inactive”.
In the case of `CC(=O)Oc1ccc(C(c2ccc(OC(C)=O)cc2)c2ccccn2)cc1`, the Potency result was “inactive”.
Regarding `CC(C)c1ccc(C(C)C)cc1`, the Potency result was “inactive”.
For the compound `CC1(C)O[C@@H]2C[C@H]3[C@@H]4CCC5=CC(=O)C=C[C@]5(C)[C@@]4(F)[C@@H](O)C[C@]3(C)[C@]2(C(=O)CO)O1`, the Potency entry was “inactive”.
In the case of `O=C(O)Cc1cccc2ccccc12` it was “inactive”; in that of `COc1ccc([N+](=O)[O-])cc1N`, “inactive”.
The result for `CS(=O)(=O)OCCCCOS(C)(=O)=O` reads “inactive”.
The result for `CN(C)C(=O)Nc1ccc(Cl)c(Cl)c1` reads “inactive”; that for `CC(=O)c1ccc(S(=O)(=O)NC(=O)NC2CCCCC2)cc1`, “inactive”; that for `OB(O)O`, “inactive”.
With `CCCCCCCCC`, the Potency result is “inactive”.
In the case of `CCc1cccc(CC)c1N` it was “inactive”.
The result for `CCCCCCCCCCCO` reads “inactive”; that for `CC(=O)[C@@]1(O)CC[C@H]2[C@@H]3C[C@H](C)C4=CC(=O)C=C[C@]4(C)[C@@]3(F)[C@@H](O)C[C@@]21C`, “inactive”; that for `Nc1ncn([C@@H]2O[C@H](CO)[C@@H](O)[C@H]2O)c(=O)n1`, “inactive”.
In the case of `C=CC(=O)OCCOCCOCCOCCOC(=O)C=C` it was “inactive”.
Take `Nc1cc(Cl)c(N)c(Cl)c1`: the Potency result is “inactive”.
Turning to `CC(C)(C)c1cccc(C(C)(C)C)c1O`, the Potency entry was “inactive”.
The result for `CCCCNC(=O)NS(=O)(=O)c1ccc(C)cc1` reads “inactive”; that for `CCCCCCCCCCCCCCCCO`, “inactive”.
In the case of `CC1COC(=O)O1` (centres undefined) it was “inactive”.
The result for `O=C1OC(c2ccc(O)cc2)(c2ccc(O)cc2)c2ccccc21` reads “inactive”; that for `CCC(O)OC(O)CC` (centres undefined), “inactive”.
Take `CC1(C)C(=O)N(Cl)C(=O)N1Cl`: the Potency entry is “inactive”.
In the case of `CC(C)=CCCC(C)CCO` (centres undefined) it was “inactive”.
In the case of `CCCCCCCCCCCCN` it was “inactive”.
In the case of `CCCCCCCCCCCCCC[N+](C)(C)C` it was “inactive”; in that of `CC1(C)[C@@H]2CC[C@@]1(C)C(=O)C2`, “inactive”; in that of `c1ccncc1`, “inactive”.
Turning to `CCCCCCCCCCCCO`, the Potency entry is “inactive”.
The result for `c1ccc2c(c1)[nH]c1ccccc12` reads “inactive”.
The result for `CCCCCCO` reads “inactive”; that for `O=C(O)CCCCCCCCC(=O)O`, “inactive”.
The result for `CC(C)OB(OC(C)C)OC(C)C` reads “inactive”.
As for `C=C(C)C(=O)Nc1ccc(Cl)c(Cl)c1`, the Potency result is “inactive”.
In the case of `Cc1c(OCC(F)(F)F)ccnc1CS(=O)c1nc2ccccc2[nH]1` (centres undefined) it was “inactive”; in that of `Nc1ccc(Cl)cc1Cl`, “inactive”; in that of `CCNc1ccccc1`, “inactive”.
In the case of `COC(=O)c1cccnc1` it was “inactive”; in that of `c1ccc2c(c1)ccc1ccccc12`, “inactive”.
Turning to `CCCCCCc1ccc(O)cc1O`, the Potency result is “inactive”.
Regarding `NC(N)=NC(=O)c1nc(Cl)c(N)nc1N`, the Potency entry is “inactive”.
The result for `O=C(O)c1cccc([N+](=O)[O-])c1` reads “inactive”.
In the case of `C#C[C@]1(O)CC[C@H]2[C@@H]3CCC4=Cc5oncc5C[C@]4(C)[C@H]3CC[C@@]21C` it was “inactive”; in that of `CCCCOC(=O)CC(CC(=O)OCCCC)(OC(C)=O)C(=O)OCCCC`, “inactive”.
The result for `CC(=O)Nc1ccc2c(c1)Cc1cc(NC(C)=O)ccc1-2` reads “inactive”.
In the case of `Cc1cccc(Nc2cc(Cl)nc(SCC(=O)O)n2)c1C`, the Potency entry was “inactive”.
With `COc1ccc(C)cc1N`, the Potency result is “inactive”.
The result for `Cc1cccc(O)c1C` reads “inactive”; that for `COc1ccc(C(Cl)=C(c2ccc(OC)cc2)c2ccc(OC)cc2)cc1`, “inactive”; that for `CCc1nc(N)nc(N)c1-c1ccc(Cl)cc1`, “inactive”.
In the case of `C#CCN(C)Cc1ccccc1` it was “inactive”; in that of `Nc1ccn([C@H]2CC[C@@H](CO)O2)c(=O)n1`, “inactive”; in that of `C=Cc1cccc(C)c1`, “inactive”.
